“And” between values parts separate entries of the source, which are not always exact repeats. Equal values may be shown once. Records with an inconclusive call do not appear. A number with no mark means an inactive call. The source made the active and inactive calls. Unless noted, calls come from the whole dose curve.
What was measured:
[1] = Cell Viability - BJ (AID 421); conditions: BJ fibroblast viability, qHTS;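 note: potency is the fitted concentration of half-maximal effect; cells exposed to compound for 40 hours at 37 °C before readout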
Summary of the method: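 Luminescent ATP signal (CellTiter-Glo, 20 min at room temperature) served as the read-out of viable BJ cells after 40 hours of compound treatment. Responses were scaled between DMSO and 100 uM tamoxifen, and AC50 values were obtained by Hill modeling.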

[2] = Cell Viability - Jurkat (AID 426;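 active = dose-dependent loss of cell ATP signal giving a full or clear fitted curve, ranked by lower potency value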;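 note: potency is the fitted concentration of half-maximal effect; cells exposed to compound for 40 hours at 37 °C before ATP read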); conditions: qHTS
Summary of the method: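 Seed 5000 Jurkat E6-1 cells/well; add compound; incubate 40 hr at 37 °C; add CellTiter-Glo; wait 20 min at room temperature; read luminescence. Fit concentration-response with Hill equation for AC50.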

[3] = Cell Viability - Hek293 (AID 427;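 active = compounds whose dose-response curve shows a full or clear partial loss of cell viability, called from curve shape rather than a numeric limit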;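 note: potency is the fitted concentration of half-maximal effect; cells exposed to compound for 40 hours at 37 °C before reading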); conditions: qHTS
Summary of the method: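 Luminescent ATP read-out (CellTiter-Glo, 20 min RT) after 40 hr compound exposure at 37 °C in complete medium. Signal normalized to DMSO (basal) and 100 uM tamoxifen (100% inhibition); concentration-response fitted with the standard Hill equation to give AC50.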

[4] = Cell Viability - HepG2 (AID 433); conditions: qHTS;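 note: potency is the fitted concentration of half-maximal effect; potency for ATP loss meaning cytotoxicity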
Summary of the method: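 Cytotoxicity is scored as loss of intracellular ATP in HepG2 cells exposed to compounds for 40 h. Concentration-response curves, normalized to DMSO and 100 uM tamoxifen, give AC50 values.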

[5] = Cell Viability - MRC5 (AID 434); conditions: MRC5 lung fibroblast viability, qHTS;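 note: potency is the fitted concentration of half-maximal effect; cells exposed to compound for 40 hours at 37 °C; potency reflects cytotoxicity seen as loss of intracellular ATP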
Summary of the method: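 qHTS cytotoxicity in human lung fibroblast MRC5 cells; 40 hr treatment, 37 °C; cellular ATP by luciferase luminescence; DMSO = 0%, 100 uM tamoxifen = 100% inhibition; Hill-fit AC50.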

[6] = Cell Viability - SK-N-SH (AID 435); conditions: SK-N-SH neuroblastoma cell viability qHTS;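 note: potency is the fitted concentration of half-maximal effect; compound exposure lasted 40 h at 37 °C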
Summary of the method: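 Cells seeded at 1500 per well and incubated 5 hr at 37 °C. Compound added, then 40 hr at 37 °C. CellTiter-Glo added, 20 min at room temperature, luminescence read.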

[7] = AP1 Signaling Pathway (AID 357; active = well fitted curve in either direction with a large enough effect, not every such curve was filed as active;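 note: ME-180 reporter cells stimulated with EGF at its EC50 level; % is set by controls: 0 for no effect and ±100 for the full control effect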)
Summary of the method: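 Modulation of EGF-driven AP-1 transcription was assessed with a beta-lactamase reporter in ME-180 cells. Compound and EC50 EGF were co-incubated 5 hours at 37 °C before 2.5-hour CCF4 loading at room temperature and dual-emission reading.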

[8] = NFAT Signaling Pathway (AID 444; active = well fitted curve in either direction with a large enough effect, not every such curve was filed as active;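 note: carbachol stimulus at about its EC50 of 1 µM final; % is set by controls: 0 for no effect and ±100 for the full control effect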); conditions: Jurkat NFAT-bla M1, carbachol, beta-lactamase ratio, 5 h
Summary of the method: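 Read-out: CCF4 FRET ratio (460 nm/530 nm) after 1 h RT dye loading, used for %activity and AC50 from titration series. Cells: Jurkat NFAT-β-lactamase/M1 line, treated with compound plus 1 uM carbachol for 5 h, 37 °C.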

[9] = target: Cytochrome P450 1A2 (Homo sapiens) (UniProt P05177); test: p450-cyp1a2 (AID 410); note: potency is the fitted concentration of half-maximal effect;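 for activity change, negative = inhibition: -100% = full effect of reference inhibitor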
Summary of the method: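 Inhibition was calculated relative to 57 uM furafylline (full inhibition). The reaction used human CYP1A2 at 20nM with Luciferin-ME at its Km, 100uM, driven by an NADPH-regenerating system for 60 min at room temperature.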

Sequence of Cytochrome P450 1A2 (Homo sapiens) (P05177 whole entry, looked up): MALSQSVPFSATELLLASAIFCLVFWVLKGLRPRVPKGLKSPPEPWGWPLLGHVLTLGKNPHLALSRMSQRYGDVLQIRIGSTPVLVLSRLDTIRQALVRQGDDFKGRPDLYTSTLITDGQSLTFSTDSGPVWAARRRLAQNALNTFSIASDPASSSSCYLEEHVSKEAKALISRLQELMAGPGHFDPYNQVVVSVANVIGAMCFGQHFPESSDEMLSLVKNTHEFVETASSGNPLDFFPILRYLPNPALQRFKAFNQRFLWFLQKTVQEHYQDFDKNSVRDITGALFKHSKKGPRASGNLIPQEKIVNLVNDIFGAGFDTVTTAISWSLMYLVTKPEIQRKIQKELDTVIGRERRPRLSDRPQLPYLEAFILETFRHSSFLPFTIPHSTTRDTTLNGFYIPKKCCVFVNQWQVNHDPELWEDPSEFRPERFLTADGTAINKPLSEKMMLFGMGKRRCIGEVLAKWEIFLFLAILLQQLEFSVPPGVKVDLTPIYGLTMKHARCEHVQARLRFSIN

## c1ccc2c(c1)Nc1ccccc1S2
[1]
  Potency: > 92 µM
[2]
  Potency: > 92 µM
[3]
  Potency: > 92 µM
[4]
  Potency: > 92 µM
[5]
  Potency: > 92 µM
[6]
  Potency: > 92 µM

## COc1ccc(Cc2nccc3cc(OC)c(OC)cc23)cc1OC
[7]
  outcome: inactive
[8]; at 17.2 µM (top of the series)
  activity change, negative = inhibition: -29.4%

## C[C@]12C/C(=C/O)C(=O)C[C@@H]1CC[C@@H]1[C@@H]2CC[C@@]2(C)[C@H]1CC[C@]2(C)O
[2]
  Potency: 54.9 µM (active)
[4]
  Potency: > 92 µM
[5]
  Potency: > 92 µM

## Oc1ccccc1-c1ccccc1
[1]
  Potency: > 92 µM
[3]
  Potency: > 92 µM
[4]
  Potency: > 92 µM
[5]
  Potency: > 92 µM
[6]
  Potency: > 92 µM

## C#CCN(C)[C@H](C)Cc1ccccc1
[9]
  Potency: 12.6 µM (active)

## O=P1(NCCCl)OCCCN1CCCl (stereo unspecified)
[7]
  outcome: inactive
[8]; at 17.2 µM (top of the series)
  activity change, negative = inhibition: -9.45%

## OCCOc1ccccc1
[1]
  Potency: > 92 µM
[2]
  Potency: > 92 µM
[3]
  Potency: > 92 µM
[4]
  Potency: > 92 µM
[5]
  Potency: > 92 µM
[6]
  Potency: > 92 µM

## CCCC(C)(COC(N)=O)COC(=O)NC(C)C (stereo unspecified)
[1]
  Potency: > 92 µM
[2]
  Potency: > 92 µM
[3]
  Potency: > 92 µM
[4]
  Potency: > 92 µM
[5]
  Potency: > 92 µM
[6]
  Potency: > 92 µM
[8]; at 17.2 µM (top of the series)
  activity change, negative = inhibition: -6.68%

## CC[N+]1(C)CCCC(OC(=O)C(O)(c2ccccc2)c2ccccc2)C1 (stereo unspecified)
[7]
  outcome: inactive
[8]; at 17.2 µM (top of the series)
  activity change, negative = inhibition: -75.8% (active)

## Oc1ccc(Cl)cc1Cc1ccccc1
[1]
  Potency: > 92 µM
[2]
  Potency: > 92 µM
[3]
  Potency: > 92 µM
[4]
  Potency: > 92 µM
[6]
  Potency: > 92 µM

## C=C1CC[C@@]2(O)[C@H]3Cc4ccc(O)c5c4[C@@]2(CCN3CC2CC2)[C@H]1O5
[7]
  outcome: inactive
[8]; at 17.2 µM (top of the series)
  activity change, negative = inhibition: -9.27%

## COC1(CS(=O)c2ccccc2)CCN(CCc2c[nH]c3ccc(F)cc23)CC1 (stereo unspecified)
[9]
  Potency: inactive

## CN1C[C@H](CNC(=O)OCc2ccccc2)C[C@@H]2c3cccc4c3c(cn4C)C[C@H]21
[7]
  outcome: inactive
[8]; at 17.2 µM (top of the series)
  activity change, negative = inhibition: 11.1%

## CC(=O)[C@H]1CC[C@H]2[C@@H]3CC[C@H]4C[C@H](O)CC[C@]4(C)[C@H]3C(=O)C[C@]12C
[7]
  outcome: inactive
[8]; at 17.2 µM (top of the series)
  activity change, negative = inhibition: -29.1%

## NP(N)(=O)NC(=O)c1ccc(F)cc1
[9]
  Potency: inactive

## N[C@@H](Cc1ccc(N(CCCl)CCCl)cc1)C(=O)O
[1]
  Potency: > 92 µM
[2]
  Potency: 18.3 µM (active)

## CC[C@@H](CO)NC(=O)[C@@H]1C=C2c3cccc4c3c(cn4C)C[C@H]2N(C)C1
[7]
  outcome: inactive
[8]; at 17.2 µM (top of the series)
  activity change, negative = inhibition: -12.8%

## CCOP(=S)(OCC)Oc1cc(C)nc(C(C)C)n1
[1]
  Potency: > 92 µM
[2]
  Potency: > 92 µM
[3]
  Potency: > 92 µM
[4]
  Potency: > 92 µM
[5]
  Potency: > 92 µM
[6]
  Potency: > 92 µM

## O=c1[nH]c2ccccc2n1C1CCN(CCCC(c2ccc(F)cc2)c2ccc(F)cc2)CC1
[9]
  Potency: 20 µM (active) and 31.6 µM (active)

## NCC(O)c1ccc(O)cc1 (stereo unspecified)
[1]
  Potency: > 92 µM
[2]
  Potency: > 92 µM
[3]
  Potency: > 92 µM
[4]
  Potency: > 92 µM
[5]
  Potency: > 92 µM
[6]
  Potency: > 92 µM

## CCN(CC)C(=O)N[C@@H]1C=C2c3cccc4[nH]cc(c34)C[C@@H]2N(C)C1
[7]
  outcome: inactive
[8]; at 38 µM (top of the series)
  activity change, negative = inhibition: -9.69% and -17.6%

## CCn1cc(C(=O)O)c(=O)c2ccc(C)nc21
[7]
  outcome: inactive
[8]; at 17.2 µM (top of the series)
  activity change, negative = inhibition: -8.77% and -6.5%
[8]; at 38 µM (top of the series)
  activity change, negative = inhibition: 12.2%

## Cc1ncc(CNC(=O)N(CCCl)N=O)c(N)n1
[7]
  outcome: inactive
[8]; at 38 µM (top of the series)
  activity change, negative = inhibition: 3.51%

— PubChem BioAssay (NCATS)
